From PubChem BioAssay
Shown is part of a subset that was picked to be rich in hits.
Giardia killer = Small Molecules that selectively kill Giardia lamblia: qHTS; 340,000 tested, 0.15% active; Giardia lamblia trophozoite viability; activity change, % at 7.66 µM, hits read low; in the data active means activity change below about -80%; inconclusive means between about -30% and that limit;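 further: parasites exposed to compound for two days anaerobically before the ATP read; on the % scale 0 is the no-effect control and ±100 the full control effect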
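Trophozoites 100 cells/well + cpd; 48 hrs, 37 deg C, anaerobic. ATPLite 1-Step added, 15-30 min RT, luminescence read (ATP-based viability).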
a7 integrin act = qHTS for Activators of Integrin-Mediated Alleviation for Muscular Dystrophy; alpha7betagal myoblasts, beta-gal FDG fluorescence, 48 h; Potency, µM (doses to about 38.3 µM), without a hit: top-dose activation, actives largely listed as activators; 350,000 tested, 0.064% active; AID 624291, 2012;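 further: potency means the concentration at half of the fitted maximal effect; 100% = response of the positive control SU9516; nearly all actives have a fitted effect of over 60% in size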
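Alpha7betagal+/- myoblasts (passage 13) were plated 16-24 hr, then exposed to compounds (1:260 dilution of DMSO stock) for 48 hours at 37C. After MPER lysis, β-galactosidase reporter activity was read as FDG fluorescence (ex 480/em 540) after 30 minutes.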
RORgamma inh = qHTS for inhibitors of ROR gamma transcriptional activity. Nuclear receptor ROR-gamma (Mus musculus), P51450. Drosophila S2 Gal4-RORgamma UAS-luciferase reporter, 20 h. Potency, µM (series often up to 53.6 µM), for inactives: at the highest dose activity change, negative = inhibition, usual class: inhibitors. 310,000 tested, 5.4% active. AID 2551, 2010; further: potency means the concentration at half of the fitted maximal effect; on the % scale 0 is the no-effect control and ±100 the full control effect; nearly all actives have a fitted effect of over 60% in size
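Using a luciferase readout, inhibitors were identified by reduced reporter activity in Drosophila cells coexpressing a copper-inducible Gal4–ROR gamma fusion and UAS-driven Photinus luciferase, incubated 20 hr after 700 uM copper sulfate.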
ERG Ets-DNA blk = qHTS for Small Molecule Inhibitors of the ERG Ets/DNA interaction; Transcriptional regulator ERG (Homo sapiens), P11308; fluorescence polarization, His-ERG Ets domain / labelled DNA; Potency, µM (highest dose often 76.9 µM), for the others: at the top dose FP activity, negative = inhibition, actives largely listed as inhibitors; 370,000 tested, 0.028% active; active means well fitted inhibition curve with a large enough effect in the polarisation, with a control signal flat; inconclusive means small, poorly fitted or top-dose-only effect, or effect the other way, or a change in a side signal; inactive means no such curve, though single readings can be large or run the other way; the % refers to the polarisation;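 further: polarization taken with two DNA probes labelled with fluorescein and Texas red; potency means the concentration at half of the fitted maximal effect; % of control where 0% means no effect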
Target sequence (P11308 whole entry, looked up, the tested form may be a part): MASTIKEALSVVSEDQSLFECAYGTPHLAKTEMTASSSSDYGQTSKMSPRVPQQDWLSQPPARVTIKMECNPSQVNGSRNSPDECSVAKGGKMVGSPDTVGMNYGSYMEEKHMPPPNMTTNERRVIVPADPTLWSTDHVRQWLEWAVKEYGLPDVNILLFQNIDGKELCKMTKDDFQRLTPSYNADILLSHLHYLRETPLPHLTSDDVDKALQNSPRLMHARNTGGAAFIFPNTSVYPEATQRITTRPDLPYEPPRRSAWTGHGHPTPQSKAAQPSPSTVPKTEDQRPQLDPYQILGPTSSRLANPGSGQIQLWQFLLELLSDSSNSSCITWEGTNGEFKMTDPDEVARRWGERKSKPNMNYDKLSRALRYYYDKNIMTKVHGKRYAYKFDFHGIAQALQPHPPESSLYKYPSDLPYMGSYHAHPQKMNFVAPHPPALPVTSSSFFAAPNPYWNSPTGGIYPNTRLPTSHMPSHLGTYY
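His-tagged ERG Ets domain (1 uM in the protein solution; 300mM KCl, 50mM Tris-HCl, 1mM EDTA, 1mM DTT, pH 7.5) received compound, then a probe mix of 5 nM fluorescein-DNA and 100nM Texas-615-DNA. Fluorescence polarization was read for both dyes.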
Gal4-VP16 FLuc = VP16 counterscreen qHTS for inhibitors of ROR gamma transcriptional activity; Drosophila S2 Gal4-VP16 UAS-luciferase, luminescence, 20 h; Potency, µM (doses to about 53.6 µM), for inactives: top-dose activity, negative = inhibition, usual class: inhibitors; 310,000 tested, 3.5% active; AID 2546, 2010;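 further: Gal4-VP16 expression switched on by copper sulfate through the metallothionein promoter; potency means the concentration at half of the fitted maximal effect; on the % scale 0 is the no-effect control and ±100 the full control effect; nearly all actives have a fitted effect of over 50% in size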
Numbers without * were called inactive; ? = inconclusive; / = not tested or not shown; ! = repeats disagree; [ ] = another dose, or the depositor's remark. Unless noted, the call rests on the fitted dose curve; in most records, active means well fitted curve in the direction sought with a large enough effect; inconclusive means small, poorly fitted or top-dose-only effect, or another doubt; inactive means no such curve, though single readings can be large; an effect the other way counts as inactive or inconclusive.

SMILES	Giardia killer	a7 integrin act	RORgamma inh	ERG Ets-DNA blk	Gal4-VP16 FLuc
CC(C)(C)c1ccc(C(=O)NC(=S)Nn2cnnc2)cc1	5	5%	14µM*	-2%	?
CNNC	/	/	-11%	/	-7%
CC1(C)C2C[C@@H](O)[C@]3(C)C(CC[C@@]4(C)[C@H](c5ccoc5)C[C@H]5O[C@]543)[C@@]2(C)[C@@H](O)C[C@H]1O (some centres not stated)	/	/	-38%	/	-2%
CCCC12CN3CC(C)(CN(C1)C3c1ccccn1)C2=O (configuration not stated)	/	/	/	3%	/
N#CSCC(=O)N1c2ccccc2CCc2ccccc21	9	-46%	11µM*	3%	?
c1ccc(N2CC3(CCNCC3)C2)nc1	/	/	-18%	/	-8%
CCc1ccc(N2C(=O)NC(=O)/C(=C\C=C\c3ccco3)C2=O)cc1	6	-57%	22%	84%	-5%
C[n+]1c(-c2ccccc2)c2cc(N)ccc2c2ccc(N)cc21	10	/	?	14µM*	13µM*
O=[N+]([O-])c1ccc(NCc2ccc(Cl)cc2)c2ccncc12	19	-22%	-21%	-3%	11µM*
COc1ccc(C(C)=O)cc1CN1CC=C(c2ccccc2)CC1	10	-27%	-30%	-4%	2%
Cc1cccc(C)c1N	/	/	19%	/	-2%
N#Cc1ccc(/C=C/C(=O)O)cc1	13	19%	13%	-1%	-12%
CSc1ncc(CN2CCCC(C(=O)c3cccc(Cl)c3)C2)cn1 (configuration not stated)	12	-3%	41%	2%	-5%
Cc1[nH]c(=O)n(C(C)(C)C)c(=O)c1Cl	/	/	4%	/	2%
O=C(c1ccc(Cl)cc1)C1CCCN(Cc2cccc3cnccc23)C1 (configuration not stated)	10	-37%	?	-2%	35µM*
O=C(CSC1c2ccccc2-c2ccccc21)N/N=C/c1ccccc1O	-2	10%	13µM*	1%	18µM*
C[C@H]1O[C@@H](O[C@H]2[C@@H](O)C[C@H](O[C@H]3[C@@H](O)C[C@H](O[C@H]4CC[C@@]5(C)[C@H](CC[C@@H]6[C@@H]5CC[C@]5(C)[C@@H](C7=CC(=O)OC7)CC[C@]65O)C4)O[C@@H]3C)O[C@@H]2C)C[C@H](O)[C@@H]1O	42	/	1.6µM*	-5%	-12%
CN1C(=O)[C@@H](NC(=O)c2cc3ccccc3[nH]2)N=C(c2ccccc2)c2ccccc21	/	/	-44%	/	-17%
O=C(COc1ccc(S(=O)(=O)N2CCOCC2)cc1)N1CCN(Cc2ccc3c(c2)OCO3)CC1	3	-24%	15%	0%	?
CC([C@H](O)c1ccccc1)N(C)C (some centres not stated)	/	/	-25%	/	9%
Cc1c2ccncc2c(C)c2c1[nH]c1ccccc12	13	/	10µM*	-16%	5.6µM*
O=c1c2ccc(Cl)cc2[nH]c(=S)n1-c1cccnc1	8	20%	14µM*	-7%	?
C=CCn1c(O)c(/C=C2/C=c3ccccc3=N2)c(=O)[nH]c1=S	6	27%	35%[1.91 µM]	32%	?
Cc1ccc(CN2C3CCCC2CC(NC(=S)NCc2ccccc2)C3)cc1 (configuration not stated)	-3	-53%	2.8µM*	1%	18µM*
O=C1OC(c2cc(I)c(O)c(I)c2)(c2cc(I)c(O)c(I)c2)c2ccccc21	/	/	-17%	/	?
SMILES	Giardia killer	a7 integrin act	RORgamma inh	ERG Ets-DNA blk	Gal4-VP16 FLuc
c1ccc(C2CO2)cc1 (configuration not stated)	/	/	0%	/	7%
O=[N+]([O-])c1oc2ccc3ccccc3c2c1CCO	-95*	-46%	/	-9%	/
CN(C)C(=O)Nc1ccc(-n2nc(C(C)(C)C)oc2=O)c(Cl)c1	/	/	24%	/	-18%
CC1=C(O)C(=O)C=C2C1=CC=C1C2(C)CCC2(C)C3CC(C)(C(=O)O)CCC3(C)CCC12C (configuration not stated)	?	-57%	/	/	/
C=C1C(=O)OC2CC3(C)OC3CCC(C)=CC(OC(C)=O)C12 (configuration not stated)	-11	-52%	/	-2%	/
O=C1C=C2C(=CCOC2O)O1 (configuration not stated)	/	/	1.1µM*	/	0.89µM*
CCCC[N+]12C3CC(C(CC)[C@H]1O)[C@@H]1C(O)C4(C[C@@H]12)c1ccccc1N(C)C34 (some centres not stated)	/	/	8%	/	2%
CN1[C@@H]2CC[C@H]1CC(O[C@@H](c1ccccc1)c1ccc(Cl)cc1)C2 (some centres not stated)	/	/	13µM*	/	14µM*
Oc1cc(Cl)cc(Cl)c1	/	/	28%	/	-1%
COc1ccc(O)c2c(=O)c3c(OC)cc4c(c3oc12)C1C=COC1O4 (configuration not stated)	0	-32%	0.71µM*	-5%	?
COc1ccc(/C=C/c2cc(O)cc(O)c2)cc1	/	/	1.4µM*	/	3.5µM*
CC1OC(O[C@@H]2C(O)CC(O[C@@H]3C(O)C[C@@H](OC4CC[C@]5(C)[C@H](CC[C@H]6[C@@H]5CC[C@]5(C)C(C7=CC(=O)OC7)C(O)C[C@@]65O)C4)OC3C)OC2C)CC(O)C1O (some centres not stated)	/	/	2.2µM*	/	-3%
Nc1ccccc1-c1ccccc1	/	/	32%	/	5%
Cc1ccc2c(c1)Cc1c(C(=O)NN3CCCCC3)nn(-c3ccc(Cl)cc3Cl)c1-2	/	/	?	/	-5%
[S]=[Sb][S][Sb]=[S]	/	/	6%	/	-7%
CN1C(=O)[C@]23CC4=CC=C[C@H](O)[C@H]4N2C(=O)[C@@]1(CO)SS3	/	/	0.045µM*	/	0%
C[N+](=O)[O-]	/	/	-13%	/	0%
COC1=CC(=O)OC(CCc2ccccc2)C1 (configuration not stated)	/	/	14%	/	-1%
O=C(O)COc1nc(Cl)c(Cl)cc1Cl	/	/	19%	/	5%
C=C(C)CN1CC[C@@]23c4c5ccc(O)c4O[C@H]2c2[nH]c4ccccc4c2C[C@]3(O)[C@@H]1C5	/	/	-39%	/	28µM*
ClC1=C(Cl)C(Cl)(C2(Cl)C(Cl)=C(Cl)C(Cl)=C2Cl)C(Cl)=C1Cl	/	/	8.9µM*	/	7.1µM*
O=C(N/N=C1/CN2CCC1CC2)c1cc2ccccc2cc1O	-19	14%	3.5µM*	-2%	13µM*
O=c1c2ccccc2[nH]c(=S)n1-c1ccc(Br)cc1	?	-7%	0.89µM*	-10%	1.4µM*
COc1ccc(CN2CCCC(C(=O)c3cccc(Cl)c3)C2)cc1 (configuration not stated)	-19	-19%	-9%	0%	6%
